# Experiments:
# Settings in all cases: concentration: 1 μM, replicates: in singlicate; n = 1
# ASK2 = test system: T1, ASK2
# T1 construct: gene MAP3K6
# AURKA = test system: AURKA
# AURKB = test system: AURKB
# AURKC = test system: AURKC
# AXL = test system: AXL
# BIKE = test system: T2, BIKE
# T2 construct: gene BMP2K
# BLK = test system: BLK
# BMPR1A = test system: BMPR1A
# BMPR1B = test system: BMPR1B
# BMPR2 = test system: BMPR2
# BMX = test system: BMX
# BRAF = test system: BRAF
# BRK = test system: T3, BRK
# T3 construct: gene PTK6
# BRSK1 = test system: BRSK1
# BRSK2 = test system: BRSK2
# BTK = test system: BTK
# BUB1 = test system: BUB1
# CAMK1B = test system: CAMK1B
# CAMK1D = test system: CAMK1D
# CAMK1G = test system: CAMK1G
# 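Further: KINOMEscan kinase panel screen.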
Structure (SMILES),%Inh (ASK2) [%],%Inh (AURKA) [%],%Inh (AURKB) [%],%Inh (AURKC) [%],%Inh (AXL) [%],%Inh (BIKE) [%],%Inh (BLK) [%],%Inh (BMPR1A) [%],%Inh (BMPR1B) [%],%Inh (BMPR2) [%],%Inh (BMX) [%],%Inh (BRAF) [%],%Inh (BRK) [%],%Inh (BRSK1) [%],%Inh (BRSK2) [%],%Inh (BTK) [%],%Inh (BUB1) [%],%Inh (CAMK1B) [%],%Inh (CAMK1D) [%],%Inh (CAMK1G) [%]
COCCOCCOc1cc2ncc3c4ccc(C#N)cc4[nH]c3c2cc1OC,0,51,83,62,44,100,21,0,0,0,35,0,18,0,12,0,96.7,14,25,1
CC(C)c1nc(-c2cccc(NS(=O)(=O)c3c(F)cccc3F)c2F)c(-c2ccnc(Nc3ccc(N4CCOCC4)nc3)n2)s1 [GSK2008607],3,93.6,91.8,53,97.5,24,99.7,53,98.5,0,99.2,99.9,88,49,75,95.3,98,67,94.3,42
O=C(Nc1ccccc1F)NC1CCN(c2ccnc(Nc3ccc(F)cc3)n2)CC1 [GSK1379800],17,15,0,54,15,39,0,8,0,12,3,0,0,0,0,0,63,36,5,0
Cl.Cl.NCC(NCc1ccc(-c2ccnc3[nH]ccc23)s1)c1ccccc1 (stereo not drawn) [GSK1321565],0,47,79,97.2,95.1,100,0,0,0,3,8,0,0,0,0,0,64,59,17,11
COc1ccc(Nc2nccc(N3CCC(NC(=O)Nc4cccc(OC)c4)C3)n2)cc1 (stereo not drawn) [GSK1379742],13,0,53,10,0,13,37,0,0,12,0,2,10,4,0,0,29,17,0,0
CN(c1ccc(NC(=O)Nc2cc(C(F)(F)F)ccc2F)cc1)c1ccnc(Nc2ccc(S(N)(=O)=O)cc2)n1 [GW809893],17,90.7,95.7,67,93.3,26,96.7,28,20,78,71,66,76,15,8,25,0,0,38,0
Cl.Cl.NCC(NC(=O)c1cc(-c2ccccc2)c(-c2ccnc3[nH]ccc23)s1)c1ccccc1 (stereo not drawn) [GSK1321561],1,33,0,69,46,79,58,4,0,0,38,9,8,0,0,0,72,24,5,0
COc1cccc(-c2ccc3c(NC(=O)C4CC4)n[nH]c3n2)c1 [SB-710903],0,0,35,0,0,0,0,0,35,44,0,0,3,8,3,29,82,11,0,0
c1ccc(Oc2ccc(Nc3ccnc4cc(-c5ccc(CNCCN6CCOCC6)o5)ccc34)cc2)nc1 [GW567145],0,22,71,9,0,0,86,0,0,14,20,0,85,0,0,86,54,0,2,0
Cl.c1ccc(-c2ccc3c(Nc4ccc5[nH]ccc5c4)ccnc3c2)nc1 [GW440138],0,8,0,1,0,2,70,0,5,26,5,0,28,0,0,0,64,11,0,0
CN(C)S(=O)(=O)c1cc(-c2ccc3nccc(-c4cccc(S(N)(=O)=O)c4)c3c2)cnc1N [GSK1669921],5,8,0,17,10,22,18,0,0,3,21,30,11,12,0,0,0,0,25,7
Cl.NC(=O)c1cccc(Nc2nccc(Nc3ccc(Oc4c(Cl)cccc4Cl)c(Cl)c3)n2)c1 [GW659009],0,0,17,43,5,56,45,100,0,0,0,6,76,0,0,36,17,0,2,0
c1ccc(-c2cnc3nccnn23)cc1 [AH20685],0,0,13,0,0,0,37,0,0,0,0,33,22,0,0,6,0,0,0,0
Cn1cc(-c2ccc3c(c2)CCN3C(=O)Cc2cccc(F)c2)c2c(N)ncnc21 [GSK2603358],0,20,95.5,47,83,10,50,0,0,3,0,4,26,14,67,0,52,34,74,11
O=C(NC1CCN(c2ccnc(Nc3ccc(F)cc3)n2)C1)c1cc2ccccc2s1 (stereo not drawn) [GSK1379716],9,4,24,53,19,26,62,0,0,0,22,0,25,18,9,0,64,9,17,0
O=C(Nc1n[nH]c2nc(-c3ccc(O)cc3)ccc12)C1CC1 [SB-710363],12,11,47,0,37,32,12,8,34,16,22,0,0,26,11,0,0,0,0,4
COc1cc(Nc2nccc(-c3c(-c4cccc(NC(=O)c5c(F)cccc5F)c4)nn4ncccc34)n2)cc(OC)c1OC [GSK327238],8,99.1,92.5,70,91.3,7,99.6,3,0,0,91.4,96,97.6,0,40,94,54,0,13,3
CC(=O)Nc1nc2cnc(Nc3cc(NC(=O)c4cccc(C5(C#N)CC5)c4Cl)ccc3C)nc2s1,0,0,26,0,0,0,45,0,0,2,1,99.4,30,10,0,0,0,0,30,0

# From article PMC5540273 (PLoS ONE, 2017)
